Experimental data as given in PubChem BioAssay (NCI).
This is part of a sample that, as a whole, favours compounds with a hit. Of some 83,000 tested, about 20% had one in any assay.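 48-hour exposure, single concentration, 96-well plates; percent growth endpoint where 0 means no net growth. Active: below 10.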 Values without a mark were called inactive. Activity calls are given as the source filed them.

Tests used:
Test in all cases: NCI-60 one-dose screen, 48 h (100 = growth as untreated, 0 = no growth, -100 = all killed)
[1] = system: HCT-15 colon; details: 10 µM unless noted
[2] = system: HT29 colon; details: 10 µM unless noted
[3] = system: SNB-75 CNS; details: 10 µM unless noted
[4] = system: SNB-19 CNS; details: 10 µM unless noted
[5] = system: U251 CNS; details: 10 µM unless noted
[6] = system: PC-3 prostate; details: 10 µM unless noted
[7] = system: SK-MEL-5 melanoma; details: 10 µM unless noted
[8] = system: UACC-62 melanoma; details: 10 µM unless noted
[9] = system: LOX IMVI melanoma; details: 10 µM unless noted
[10] = system: SK-MEL-28 melanoma; details: 10 µM unless noted
[11] = system: SK-MEL-2 melanoma; details: 10 µM unless noted
[12] = system: EKVX NSCLC; details: 10 µM unless noted
[13] = system: SN12C renal; details: 10 µM unless noted
[14] = system: UO-31 renal; details: 10 µM unless noted
[15] = system: TK-10 renal; details: 10 µM unless noted
[16] = system: ACHN renal; details: 10 µM unless noted
[17] = system: CAKI-1 renal; details: 10 µM unless noted
[18] = system: A498 renal; details: 10 µM
[19] = system: HL-60(TB) leukemia; details: 10 µM unless noted
[20] = system: CCRF-CEM leukemia; details: 10 µM unless noted

SMILES	growth [1]	growth [2]	growth [3]	growth [4]	growth [5]	growth [6]	growth [7]	growth [8]	growth [9]	growth [10]	growth [11]	growth [12]	growth [13]	growth [14]	growth [15]	growth [16]	growth [17]	growth [18]	growth [19]	growth [20]
COc1cc(NC(C)CCCNC2CN3CCC2CC3)c2ncccc2c1 (stereo not given)	65.8%	27%	78.1%	86.5%	77.7%	55.6%	70%	38%	76.1%	95.3%	91.7%	71.2%	86%	38.3%	79.8%	84.9%	78.1%	57.2%	65.9%	77.7%
COc1ccc(C2=CC(c3ccc(OC)c(OC)c3)c3c(c4ccccc4oc3=O)O2)cc1OC (stereo not given)	13.6%	3.84% (active)	-4.06% (active)	17.9%	24.2%	-18.3% (active)	17.1%	36.8%	36%	50.9%	8.03% (active)	30.4%	58.7%	21.8%	42%	52.7%	7.77% (active)	-3.43% (active)	-59.9% (active)	-6.1% (active)
COc1cccc(C=NC(Cc2cnc[nH]2)C(=O)O)c1O (stereo not given)	108%	100%	86.3%	96.1%	102%	51.5%	94.2%	95.6%	100%	103%	70%	102%	97.5%	84.1%	139%	97.8%	86.5%	98.2%	189%	69.6%
CC12CCC3C(C=CC4=C(N)C(=O)CCC43C)C1CCC2=O (stereo not given)	73%	51.2%	94.2%	103%	54.2%	46.5%	69.7%	81%	60.6%	103%	74.4%	98%	88.5%	64.6%	85.6%	88.2%	84.1%	99.2%	52.5%	6.62% (active)
CN1CCCCC1C(C)(O)c1ccccc1 (stereo not given)	100%	93.4%	93%	107%	101%	82.1%	104%	104%	99%	105%	106%	96.3%	102%	92.5%	94.9%	108%	96.4%	101%	114%	112%
Cc1cc(N(CCCl)CCCl)ccc1C=Nc1cccnc1	84.4%	91.6%	60.2%	81.2%	76.1%	63.1%	77.5%	46.6%	71.6%	97.5%	101%	104%	57.2%	70.3%	56.1%	48.3%	12.7%	-72.3% (active)	41.4%	61.4%
CC(CO)NC1CCCCC1 (stereo not given)	100%	117%	86.9%	102%	98.9%	105%	104%	104%	94.3%	114%	110%	102%	111%	86.8%	94.9%	109%	109%	77.6%	116%	123%
COc1ccc(/C=C\c2cc(OC)c(OC)c(OC)c2)cc1NC(=O)/C=C/c1ccc(OC)c(OC)c1	29.7%	15.7%	16%	36.6%	35.4%	31.7%	5.07% (active)	36.6%	30.8%	51.8%	66.9%	55.1%	43.5%	41.6%	91%	42%	42.3%	-1.67% (active)	-24.9% (active)	12.1%
COC1OC(CO)C(O)C(O)[CH]1[Hg][O]C(C)=O (stereo not given)	87.1%	79.8%	77.3%	94.4%	67.7%	87.9%	86.2%	85.9%	82.3%	97.5%	107%	111%	88.5%	101%	111%	98.5%	101%	106%	94.6%	96.1%
CN1CCC(O)(c2ccc(F)cc2)C(C(=O)c2ccc(F)cc2)C1 (stereo not given)	107%	122%	113%	95.1%	107%	98.4%	102%	100%	94.3%	121%	91.2%	106%	104%	84.7%	110%	101%	104%	104%	134%	85.2%
O=[N+]([O-])c1cc([N+](=O)[O-])c(Cl)cc1Cl	-58.4% (active)	-53.3% (active)	-97.7% (active)	7.75% (active)	-71.3% (active)	-14.7% (active)	30.1%	-79% (active)	-91.1% (active)	-41.2% (active)	-43% (active)	-57.1% (active)	-89% (active)	-93.9% (active)	-92.9% (active)	-91.5% (active)	-81.2% (active)	80.1%	-40.4% (active)	-36.3% (active)
CC12CCC=CC1CCC1C2CCC2(C)C(c3ccc(=O)oc3)CCC12O (stereo not given)	-71.7% (active)	-66.5% (active)	-56.7% (active)	-99.9% (active)	-77.2% (active)	-19.6% (active)	-56.6% (active)	-65.4% (active)	-83.8% (active)	-31.1% (active)	-34.4% (active)	-90.1% (active)	-18.8% (active)	-94.5% (active)	-69.8% (active)	-89.9% (active)	-61.3% (active)	-19.9% (active)	-28% (active)	-16.6% (active)
C/C(Cc1ccc(Cl)cc1)=C(\c1ccc(OCCN2CCOCC2)cc1)c1ccc(OC(=O)Cc2ccccc2)cc1	91.1%	79.5%	89.6%	101%	97.4%	81.9%	95.6%	84.5%	97%	99.7%	84.9%	93.3%	93.8%	67.5%	86.7%	104%	71.6%	98.6%	100%	98.9%
CCOC(=S)S[C@H]1C[C@@H]2[C@H](CC[C@]3(C)C(=O)CC[C@@H]23)[C@@]2(C)CCC(=O)C=C12	101%	111%	93.1%	99.5%	102%	106%	103%	94.3%	97.9%	104%	116%	102%	93.9%	97.3%	100%	109%	99.6%	110%	101%	107%
CCc1ccccc1[C@@H]1C[C@]2(C)CCO[C@@H]2OO1	107%	98.4%	84.7%	93.6%	99.2%	100%	102%	99.9%	99.9%	110%	115%	105%	98.7%	91.5%	96.9%	104%	96.5%	102%	109%	94.1%
C[C@]12CCc3nc(Nc4ccccc4F)sc3C1=CC[C@@H]1[C@@H]2CC[C@]2(C)C(=O)CC[C@@H]12	29.3%	19.1%	87.3%	85.1%	54.3%	54.9%	81.9%	85.8%	14.5%	77%	92.8%	94.4%	69.5%	64.8%	35.7%	9.9% (active)	65.4%	90.6%	34.2%	26.6%
